# Measurements as given in ChEMBL document CHEMBL4513146, “CO-ADD screening of Karazin Kharkiv National University (Ukraine) compounds”.
# Potency and affinity values are given separately.
# Tests used:
# Klebsiella pneumoniae = details: Concentration 32 ug.mL-1;; ASSAY_TEST Inhibition of Bacterial Growth; detection method Absorption (OD600); MEDIA CAMHB; plate type 384well; NBS; CORNING #3640; time 18 hr
# Candida albicans = details: Concentration 32 ug.mL-1; ASSAY_TEST Inhibition of Fungal Growth; detection method Absorption (OD530)
# Cryptococcus neoformans = details: Concentration 32 ug.mL-1; ASSAY_TEST Inhibition of Fungal Growth; detection method Resazurin; Absorption (OD600-OD570); plate type 384well; NBS; CORNING #3640
SMILES,Inhibition (Klebsiella pneumoniae) [%],Inhibition (Candida albicans) [%],Inhibition (Cryptococcus neoformans) [%]
Cc1nnc2c(SCC(=O)Nc3ccc4c(c3)OCCO4)nc3ccccc3n12,9.06,1.7,-7.59
Cc1ccc(-c2noc(Cn3nc4ccc(-c5ccccc5)nn4c3=O)n2)cc1,1.24,8.52,-15.81
Cc1ccc(-n2ccn3c(SCC(=O)N4CCN(c5ccc(F)cc5)CC4)nnc3c2=O)cc1C,1.76,0.36,-5.04
CCc1nnc2c(S(=O)(=O)N(Cc3ccc(OC)c(F)c3)c3ccccc3)cccn12,7.72,-1.05,-3.11
CCOC(=O)C1CCN(c2nc3ccccc3n3c(=O)n(CC(=O)Nc4ccccc4F)nc23)CC1,4.78,13.18,-20.01
Cc1ccc(-c2cc3c4nn(CC(=O)Nc5cccc(C)c5C)c(=O)n4ccn3n2)cc1C,14.55,0.02,-23.37
CC(C)c1nnc2c(SCC(=O)Nc3ccccc3F)nc3ccccc3n12,10.81,2.9,-27.54
COc1ccccc1N1CCN(C(=O)Cn2nc3ccc(-c4ccc(C)c(C)c4)nn3c2=O)CC1,9.25,-0.19,-3.44
CN(C)c1nc2ccccc2n2c(=O)n(CC(=O)Nc3ccc4c(c3)OCO4)nc12,0.98,-0.89,-12.71
COc1cccc(Sc2nc3ccccc3n3c(=O)n(CC(=O)Nc4cccc(F)c4)nc23)c1,12.26,-1.78,-25.49
Cc1cc(Br)ccc1NC(=O)Cn1nc2c(SC3CCCCC3)nccn2c1=O,10.86,1.51,-21.25
Cc1ccc(-c2cc3c4nn(CC(=O)Nc5ccc(F)cc5)c(=O)n4ccn3n2)cc1C,-3.72,22.53,-20.65
COc1ccc(NC(=O)Cn2nc3ccc(-c4ccccc4)nn3c2=O)cc1OC,-3.16,3.57,0.88
O=c1c2sccc2n2c(=O)n(Cc3cccc(Cl)c3)nc2n1Cc1cccs1,3.75,61.44,-14.34
O=C(Cn1nc2c(SCc3ccccc3)nccn2c1=O)NC1CCCCC1,7.95,4.49,-7.22
Cc1ccc(Cn2c(=O)c3ccccc3n3c(=O)n(CC(=O)Nc4ccc5c(c4)OCCO5)nc23)cc1,10.7,0.1,-21.97

SMILES,Inhibition (Klebsiella pneumoniae) [%],Inhibition (Candida albicans) [%],Inhibition (Cryptococcus neoformans) [%]
CCc1nnc2c(S(=O)(=O)N(Cc3ccc(F)cc3)c3cccc(Cl)c3)cccn12,0.19,5.46,-7.67
CC(C)c1ccc(NC(=O)Cn2nc3ccc(SCc4ccc(Cl)cc4)nn3c2=O)cc1,6.44,14.48,-27.26
COc1ccc(-c2cc3c4nn(CC(=O)Nc5cc(C)cc(C)c5)c(=O)n4ccn3n2)cc1,9.4,2.5,-4.71
Cc1ccc(-c2ccc3nn(Cc4nc(-c5ccc(Cl)cc5)no4)c(=O)n3n2)cc1,0.33,7.26,-7.02
O=C(Cn1nc2c(Sc3cccc(F)c3)nccn2c1=O)Nc1ccc(Br)cc1,4.85,1.59,-3.57
COc1cccc(CNC(=O)CSc2nnc3c4cc(-c5cc(C)ccc5C)nn4ccn23)c1OC,10.97,2.62,-25.27
O=C(CCc1nnc2c(N3CCCCC3)nc3ccccc3n12)NCc1ccccc1F,14.62,1.76,-9.32
Cc1ccc(-c2ccc3nn(Cc4ccc(F)cc4Cl)c(=O)n3n2)cc1C,16.15,-0.6,-24.45
CCOc1ccc(NC(=O)Cn2c(=O)c3nnc(C(C)C)n3c3ccccc32)cc1,4.3,1.75,-9.3
CC(C)c1nnc2c(SCC(=O)Nc3ccccc3Br)nc3ccccc3n12,12.82,4.2,-6.3
COc1ccc(-c2cc3c4nnc(SCC(=O)N(C)c5ccccc5)n4ccn3n2)cc1,5.6,32.67,-11.25
O=C(CSc1nnc2c(=O)n(-c3ccc(F)c(F)c3)ccn12)c1cccc(Cl)c1,12.31,1.86,-8.13
CC(C)(C)Sc1ccc2nn(CC(=O)Nc3ccc(Cl)cc3)c(=O)n2n1,16.93,5.49,-24.82
COc1ccc(CCn2c(=O)c3sccc3n3c(=O)n(Cc4ccccc4Cl)nc23)cc1OC,5.53,-1.24,-27.91
O=C(Cn1nc2ccc(Sc3cccc(F)c3)nn2c1=O)Nc1ccc2c(c1)OCCO2,12.38,-0.05,-8.22
COc1cccc(CNC(=O)CSc2nnc3c(=O)n(-c4ccc(C)c(C)c4)ccn23)c1OC,8.73,0.37,-5.22
